Results reported in PubChem BioAssay (NCATS).
Values joined by “and” are separate entries in the source; they are usually repeats but may differ in a detail not shown here. Identical values can stand only once. Records with an inconclusive call do not appear. Active and inactive are the calls of the source. Unless noted, the call rests on the fitted dose curve; in most records, active means well fitted curve in the direction sought with a large enough effect; inconclusive means small, poorly fitted or top-dose-only effect, or another doubt; inactive means no such curve, though single readings can be large; an effect the other way counts as inactive or inconclusive.

Assays:
[1] = target: Cytochrome P450 3A4 (Homo sapiens) (UniProt P08684); assay: qHTS Assay for Inhibitors and Substrates of Cytochrome P450 3A4 (AID 884); further: nearly all actives have a fitted effect of over 50% in size; further: potency means the concentration at half of the fitted maximal effect; on activity change, negative = inhibition: on the % scale 0 is the no-effect control and ±100 the full control effect
Outline: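 20 nM human CYP3A4 with 25 uM Luciferin-PPXE (at KM) in 200 mM KPO4, preincubated 10 min with compound; NADPH regeneration started a 60 min RT reaction. Luciferin detected by luminescence, normalized to 57 uM ketoconazole as full inhibition.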

[2] = Confirmation and Secondary Assay for Modulators of Hemoglobin Beta Chain Splicing at IVS2 654 locus (AID 910);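 further: per-well total GFP intensity by laser scanning cytometry after 2-day treatment; % of control where 0% means no effect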
Outline: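 HeLa cells stably carrying EGFP interrupted by mutant beta-globin IVS2-654 intron (CMV-driven) were treated with compound for 2 days at 37C; corrected splicing was scored as total peak GFP intensity per well (488 nm excitation, 500-520 nm emission).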

[3] = Confirmation and Secondary Assay for Modulators of Hemoglobin Beta Chain Splicing at IVS2 705 locus (AID 930);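 further: HeLa cells stably expressing the EGFP-705 splicing reporter; % of control where 0% means no effect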
Outline: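 HeLa cells stably carrying EGFP interrupted by mutant beta-globin IVS2-705 intron (CMV-driven) were seeded at 500 cells/well, treated next day with compound for 2 days at 37C; corrected splicing restores EGFP, read as total peak GFP intensity per well.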

[4] = qHTS Assay for Lipid Storage Modulators (AID 1519; calls by dose curve; on activity change, negative = inhibition: on the % scale 0 is the no-effect control and ±100 the full control effect); details: Drosophila S3 cells, BODIPY lipid droplet/cell ratio, laser cytometry, cells loaded with oleic acid; for activity change, negative = inhibition: at 57.5 µM (top of the series)
Outline: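 Cells seeded at 5,000 per well were treated with compounds over a concentration series and loaded with oleic acid (400 uM, as added). Lipid droplet fluorescence (488 nm excitation, 500-530 nm channel) was read by laser-scanning cytometry and normalized to 20 uM Triacsin C.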

[5] = target: Ubiquitin carboxyl-terminal hydrolase 1 (Homo sapiens) (UniProt O94782); assay: Inhibitors of USP1/UAF1: Pilot qHTS (AID 504865);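 further: rhodamine fluorescence freed from ubiquitin-rhodamine substrate followed over time; top concentration of the series differs between compounds; on the % scale 0 is the no-effect control and ±100 the full control effect; nearly all actives have a fitted effect of over 35% in size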
Outline: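 Kinetic fluorescence assay: 1nM USP1/UAF1, 15 min compound preincubation, then 150nM Ub-Rho; 480/540 nm.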

[6] = target: Luciferin 4-monooxygenase (Photinus pyralis) (UniProt P08659); assay: Biochemical firefly luciferase enzyme assay for NPC (AID 624030);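 further: purified P. pyralis luciferase at 10 nM with luciferin and ATP substrate; 0% = DMSO and -100% = full luciferase inhibition by PTC124 control; nearly all actives have a fitted effect of over 70% in size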
Outline: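 Counter-screen for direct inhibition of the luciferase enzyme by approved-drug library compounds, run at 10 nM enzyme in 50 mM Tris acetate (final). Luminescence was read within 5 min of enzyme-buffer addition and normalized to PTC124 versus DMSO (0%).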

[7] = measured here: cell count channel max response
[8] = measured here: lipid channel max response

Sequence of Cytochrome P450 3A4 (Homo sapiens) (P08684 whole entry, looked up): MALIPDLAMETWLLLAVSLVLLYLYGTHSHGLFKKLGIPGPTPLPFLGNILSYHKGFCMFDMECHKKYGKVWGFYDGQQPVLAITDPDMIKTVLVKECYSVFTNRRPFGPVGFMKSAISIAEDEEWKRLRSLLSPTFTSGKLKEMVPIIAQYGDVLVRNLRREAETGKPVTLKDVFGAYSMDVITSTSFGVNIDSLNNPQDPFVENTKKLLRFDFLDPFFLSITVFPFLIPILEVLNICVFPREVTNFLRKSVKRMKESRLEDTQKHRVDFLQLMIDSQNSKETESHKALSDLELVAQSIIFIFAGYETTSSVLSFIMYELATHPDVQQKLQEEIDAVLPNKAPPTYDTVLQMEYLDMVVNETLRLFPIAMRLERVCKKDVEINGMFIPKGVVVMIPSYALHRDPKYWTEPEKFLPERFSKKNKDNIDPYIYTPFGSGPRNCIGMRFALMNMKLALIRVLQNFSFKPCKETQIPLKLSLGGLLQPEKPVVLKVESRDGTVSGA
Sequence of Ubiquitin carboxyl-terminal hydrolase 1 (Homo sapiens) (O94782 whole entry, looked up): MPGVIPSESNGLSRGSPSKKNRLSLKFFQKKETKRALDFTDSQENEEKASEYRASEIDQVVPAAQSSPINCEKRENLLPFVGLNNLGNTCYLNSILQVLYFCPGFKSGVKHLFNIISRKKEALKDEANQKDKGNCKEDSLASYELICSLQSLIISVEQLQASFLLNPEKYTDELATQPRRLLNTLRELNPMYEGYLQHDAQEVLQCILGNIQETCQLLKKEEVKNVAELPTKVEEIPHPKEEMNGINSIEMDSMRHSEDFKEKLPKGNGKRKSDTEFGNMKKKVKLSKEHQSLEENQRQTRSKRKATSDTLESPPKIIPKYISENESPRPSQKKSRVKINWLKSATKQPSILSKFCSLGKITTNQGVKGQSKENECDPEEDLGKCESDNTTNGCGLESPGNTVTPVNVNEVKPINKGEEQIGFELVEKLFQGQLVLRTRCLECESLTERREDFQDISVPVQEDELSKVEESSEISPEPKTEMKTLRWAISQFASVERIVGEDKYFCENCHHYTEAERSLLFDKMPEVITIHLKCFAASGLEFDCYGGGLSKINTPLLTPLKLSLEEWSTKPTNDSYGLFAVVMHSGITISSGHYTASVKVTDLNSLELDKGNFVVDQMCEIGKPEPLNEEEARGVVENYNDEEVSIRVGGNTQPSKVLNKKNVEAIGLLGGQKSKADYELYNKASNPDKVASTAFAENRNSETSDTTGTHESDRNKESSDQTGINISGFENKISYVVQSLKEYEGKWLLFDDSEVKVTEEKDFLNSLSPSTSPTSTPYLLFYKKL
Sequence of Luciferin 4-monooxygenase (Photinus pyralis) (P08659 whole entry, looked up): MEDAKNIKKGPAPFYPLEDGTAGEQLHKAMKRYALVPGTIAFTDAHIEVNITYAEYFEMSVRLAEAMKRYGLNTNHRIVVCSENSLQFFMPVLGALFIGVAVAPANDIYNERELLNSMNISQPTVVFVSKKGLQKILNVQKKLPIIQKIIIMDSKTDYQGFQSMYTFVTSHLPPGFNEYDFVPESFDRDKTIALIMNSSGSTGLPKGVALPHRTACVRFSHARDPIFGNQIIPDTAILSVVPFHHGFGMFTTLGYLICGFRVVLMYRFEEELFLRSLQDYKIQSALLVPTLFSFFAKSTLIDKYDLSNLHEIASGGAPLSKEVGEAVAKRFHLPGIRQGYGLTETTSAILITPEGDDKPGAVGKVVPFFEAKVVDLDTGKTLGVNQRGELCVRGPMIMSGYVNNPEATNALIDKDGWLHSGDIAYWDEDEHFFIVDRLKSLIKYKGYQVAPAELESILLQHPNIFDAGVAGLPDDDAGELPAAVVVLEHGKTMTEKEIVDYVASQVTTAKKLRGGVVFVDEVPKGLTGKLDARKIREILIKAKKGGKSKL

## CCOC(=O)c1c(C)cc(O)cc1O
[1]
  Potency: 25.1 µM (active)
[2]
  Potency: inactive
[3]
  Potency: inactive
[4]
  activity change, negative = inhibition: 13% (inactive)
[4]; [7]
  max response: -2.16%
[4]; [8]
  max response: 14.3%
[5]
  Potency: inactive

## OC/C=C/c1ccc(O)c(O)c1
[1]
  Potency: 15.8 µM (active)
[2]
  Potency: inactive
[3]
  Potency: inactive
[4]
  activity change, negative = inhibition: 8.76% (inactive)
[4]; [7]
  max response: 13.5%
[4]; [8]
  max response: 23.8%
[5]
  Potency: inactive

## NCC1O[C@@H](OC2C(N)C[C@H](N)[C@@H](O[C@H]3OC(CO)C(O)C(N)C3O)C2O)C(N)C(O)C1O (stereo partly drawn)
[1]
  Potency: inactive
[2]
  Potency: inactive
[4]
  activity change, negative = inhibition: 2.92% (inactive)
[4]; [7]
  max response: 11.9%
[4]; [8]
  max response: 7.99%
[5]
  Potency: inactive
[6]
  Potency: inactive

## O=c1cc(-c2ccc(O)cc2)oc2ccc(O)cc12
[1]
  Potency: 3.16 µM (active)
[2]
  Potency: inactive
[3]
  Potency: inactive
[4]
  activity change, negative = inhibition: 6.92% (inactive)
[4]; [7]
  max response: 7.61%
[4]; [8]
  max response: 15.4%
[5]
  Potency: inactive

## CC(C)[C@H]1CC[C@@H](C)C[C@H]1O
[1]
  Potency: inactive
[4]
  activity change, negative = inhibition: -5.33% (inactive)
[4]; [7]
  max response: -11.9%
[4]; [8]
  max response: -15.2%
[5]
  Potency: inactive

## COc1ccc(-c2c(O)c3c(OC)c4c(cc3oc2=O)OC(C)(C)C=C4)cc1
[1]
  Potency: 6.31 µM (active)
[2]
  Potency: inactive
[3]
  Potency: inactive
[4]
  activity change, negative = inhibition: -13.4% (inactive)
[4]; [7]
  max response: -5.03%
[4]; [8]
  max response: -5.79%
[5]
  Potency: inactive

## COC(=O)CC1C(C)(C)C(O)C2CC3=C4C=C(OC)OC(c5ccoc5)[C@]4(C)CCC3[C@@]1(C)C2=O (stereo partly drawn)
[1]
  Potency: 10 µM (active)
[2]
  Potency: inactive
[3]
  Potency: inactive
[4]
  activity change, negative = inhibition: -1.2% (inactive)
[4]; [7]
  max response: 2.63%
[4]; [8]
  max response: 3.16%
[5]
  Potency: inactive

## CC(=O)OC1CC(O)C(C)(C)C2CC(OC(C)=O)[C@]3(C)C(CC[C@@]4(C)C(c5ccoc5)OC(=O)C5OC534)[C@]12C (stereo partly drawn)
[1]
  Potency: 2.51 µM (active)
[2]
  Potency: inactive
[3]
  Potency: inactive
[4]
  activity change, negative = inhibition: 4.32% (inactive)
[4]; [7]
  max response: 12.6%
[4]; [8]
  max response: 20.3%
[5]
  Potency: inactive

## O=C(O)C1(O)C[C@H](O)C(O)[C@@H](O)C1 (stereo partly drawn)
[1]
  Potency: inactive
[4]
  activity change, negative = inhibition: -0.572% (inactive)
[4]; [7]
  max response: -6.02%
[4]; [8]
  max response: -7.19%
[5]
  Potency: inactive

## COc1ccc2c(c1)OCC(Cc1ccc(OC)c(OC)c1)C2O (stereo not drawn)
[1]
  Potency: 7.94 µM (active) and 12.6 µM (active)
[2]
  Potency: inactive
[3]
  Potency: inactive
[4]
  activity change, negative = inhibition: 6.38% (inactive)
[4]; [7]
  max response: 8.42%
[4]; [8]
  max response: 15.9%
[5]
  Potency: inactive

## O=c1[nH]c(=O)n([C@@H]2O[C@H](CO)[C@@H](O)[C@H]2O)cc1Br
[1]
  Potency: inactive
[4]
  activity change, negative = inhibition: -8.5% (inactive)
[4]; [7]
  max response: -11.6%
[4]; [8]
  max response: -16.6%
[5]
  Potency: inactive

## COc1c(Cl)ccc(Cl)c1C(=O)O
[1]
  Potency: inactive
[2]
  Potency: inactive
[3]
  Potency: inactive
[4]
  activity change, negative = inhibition: 0.0476% (inactive)
[4]; [7]
  max response: -8.45%
[4]; [8]
  max response: -7.42%
[5]
  Potency: inactive

## COc1ccc2c(c1OC)C(=O)O[C@H]2C1c2c(cc3c(c2OC)OCO3)CCN1C (stereo partly drawn)
[2]
  Potency: inactive
[3]
  Potency: inactive
[4]
  activity change, negative = inhibition: 8.59% (inactive)
[4]; [7]
  max response: 20.9%
[4]; [8]
  max response: 32.4%
[5]
  Potency: inactive

## OCC1OC(Oc2cccc3cccnc23)C(O)C(O)C1O (stereo not drawn)
[1]
  Potency: inactive
[4]
  activity change, negative = inhibition: -4.73% (inactive)
[4]; [7]
  max response: -12.4%
[4]; [8]
  max response: -14.1%
[5]
  Potency: inactive

## CC[C@H](C)[C@H](NC(=O)OCC1c2ccccc2-c2ccccc21)C(=O)O
[1]
  Potency: 31.6 µM (active)
[4]
  activity change, negative = inhibition: -4.14% (inactive)
[4]; [7]
  max response: 1.47%
[4]; [8]
  max response: -2.84%
[5]
  Potency: inactive

## O=C(O)C(O)C(O)C(O)C(O)C(=O)O (stereo not drawn)
[1]
  Potency: inactive
[2]
  Potency: inactive
[3]
  Potency: inactive
[4]
  activity change, negative = inhibition: 5% (inactive)
[4]; [7]
  max response: 3.45%
[4]; [8]
  max response: 13%
[5]
  Potency: inactive
[6]
  Potency: inactive

## COC1OC2COC(c3ccccc3)OC2C(O)C1O (stereo not drawn)
[1]
  Potency: inactive
[4]
  activity change, negative = inhibition: 1.99% (inactive)
[4]; [7]
  max response: 4.47%
[4]; [8]
  max response: 4.04%
[5]
  Potency: inactive

## COC1C[C@@H](O[C@@H]2C(C)C(=O)OC(C)C(C)C(O)C(C)C(=O)[C@@]3(CO3)CC(C)C(OC3OC(C)CC(N(C)C)C3O)C2C)OC(C)[C@@H]1O (stereo partly drawn)
[1]
  Potency: 6.31 µM (active)
[2]
  Potency: inactive
[3]
  Potency: inactive
[4]
  activity change, negative = inhibition: 4.89% (inactive)
[4]; [7]
  max response: 4.4%
[4]; [8]
  max response: 11%
[5]
  Potency: inactive

## C/C=C(/C)C(=O)OC1Cc2c(ccc3ccc(=O)oc23)OC1(C)C (stereo not drawn)
[1]
  Potency: inactive
[2]
  Potency: inactive
[3]
  Potency: inactive
[4]
  activity change, negative = inhibition: 2.21% (inactive)
[4]; [7]
  max response: 9.88%
[4]; [8]
  max response: 14.5%
[5]
  Potency: inactive

## Nc1ccn([C@H]2C[C@H](O)[C@@H](CO)O2)c(=O)n1
[1]
  Potency: inactive
[4]
  activity change, negative = inhibition: 0.617% (inactive)
[4]; [7]
  max response: 3.42%
[4]; [8]
  max response: 2.44%
[5]
  Potency: inactive

## COC(=O)CC1C(C)(C)C(OC(C)=O)C2CC3C4CC(=O)OC(c5ccoc5)[C@]4(C)CCC3[C@@]1(C)C2=O (stereo partly drawn)
[1]
  Potency: 0.631 µM (active)
[2]
  Potency: inactive
[3]
  Potency: inactive
[4]
  activity change, negative = inhibition: -20.8% (inactive)
[4]; [7]
  max response: 1.85%
[4]; [8]
  max response: -17.5%
[5]
  Potency: inactive
